Source: PubChem BioAssay AID651663 (NMMLSC, 2012)

biological target: ATP-binding cassette sub-family B member 6 (Homo sapiens) (UniProt Q9NP58); assay: ABCB6 transporter inhibitors, porphyrin accumulation, dose response, flow cytometry, K562-ABCB6 cells, powder set 01 (AID 651663); conditions: 1 h; series mostly up to 100 µM; response % of control, lower = inhibition: at the top concentration
Sequence (Q9NP58 whole entry, looked up): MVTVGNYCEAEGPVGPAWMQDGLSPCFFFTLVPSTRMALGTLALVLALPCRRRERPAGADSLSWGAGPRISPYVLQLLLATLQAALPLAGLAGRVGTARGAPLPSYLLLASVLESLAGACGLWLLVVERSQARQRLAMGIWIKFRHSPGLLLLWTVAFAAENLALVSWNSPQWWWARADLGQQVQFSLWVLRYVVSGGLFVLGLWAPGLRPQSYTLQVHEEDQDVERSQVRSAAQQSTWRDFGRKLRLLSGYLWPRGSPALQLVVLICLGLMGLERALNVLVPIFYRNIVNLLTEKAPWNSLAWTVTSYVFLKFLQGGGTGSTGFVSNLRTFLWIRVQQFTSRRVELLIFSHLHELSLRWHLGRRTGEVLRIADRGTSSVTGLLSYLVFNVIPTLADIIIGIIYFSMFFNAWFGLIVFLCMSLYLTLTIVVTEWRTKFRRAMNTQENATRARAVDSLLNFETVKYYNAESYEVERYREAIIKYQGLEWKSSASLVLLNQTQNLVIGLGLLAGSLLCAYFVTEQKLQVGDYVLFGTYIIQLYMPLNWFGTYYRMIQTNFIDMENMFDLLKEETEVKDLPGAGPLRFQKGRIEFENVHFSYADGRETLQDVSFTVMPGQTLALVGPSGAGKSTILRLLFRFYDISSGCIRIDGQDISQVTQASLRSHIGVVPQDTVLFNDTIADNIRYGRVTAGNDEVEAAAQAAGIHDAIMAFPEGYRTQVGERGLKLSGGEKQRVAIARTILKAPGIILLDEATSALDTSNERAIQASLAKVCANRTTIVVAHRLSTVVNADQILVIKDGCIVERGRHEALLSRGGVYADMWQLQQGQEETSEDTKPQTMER

Response % of control, lower = inhibition, inactive:
CCOc1ccccc1NC(=O)c1nc(S(=O)(=O)Cc2cccc(C)c2)ncc1Cl 91.9%
CC(=O)Nc1ccc(NC(=O)c2nc(S(=O)(=O)Cc3ccccc3)ncc2Cl)cc1 78.9%
CC(=O)Nc1ccc(NC(=O)c2nc(S(=O)(=O)Cc3cccc(C)c3)ncc2Cl)cc1 360%
CCc1ccc(NC(=O)c2nc(S(=O)(=O)Cc3ccccc3)ncc2Cl)cc1 79.5%
